# Screening results deposited in PubChem BioAssay by National Center for Advancing Translational Sciences (NCATS).
# Compounds with a hit are over-represented: about 21% of the library has one in this group of screens.
# IL-1B inflam inh: qHTS for Inhibitors of Inflammasome Signaling: IL-1-beta AlphaLISA Primary Screen | activity change, % at 57.5 µM | AID 743279, 2014 | THP-1 LPS/ATP IL-1B secretion, AlphaLISA, 16 h; hits give low values | hit rate 4.7% among 360,000; in the data active = activity change below about -50%; inconclusive = mostly about -30% to -49%; also: % is scaled to controls: 0 for no effect and ±100 for the full control effect
#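 Secreted IL-1B measured by AlphaLISA bead assay after 16 h compound exposure of THP-1 cells; compounds (final up to 57.5 uM) added 1 h before LPS (250 ng/mL) and ATP (1.25 mM) stimulation; lower signal means less secretion.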
# DRD3 agonist: qHTS of D3 Dopamine Receptor Agonist: qHTS; max activation, %; D(3) dopamine receptor (Homo sapiens), P35462; AID 652048, 2013; D3R DiscoveRx beta-arrestin cells, luminescence, 90 min; hit rate 0.58% among 410,000; in the data active = max activation above about 30%; also: 0% is about no effect
# Target sequence (P35462 whole entry, looked up): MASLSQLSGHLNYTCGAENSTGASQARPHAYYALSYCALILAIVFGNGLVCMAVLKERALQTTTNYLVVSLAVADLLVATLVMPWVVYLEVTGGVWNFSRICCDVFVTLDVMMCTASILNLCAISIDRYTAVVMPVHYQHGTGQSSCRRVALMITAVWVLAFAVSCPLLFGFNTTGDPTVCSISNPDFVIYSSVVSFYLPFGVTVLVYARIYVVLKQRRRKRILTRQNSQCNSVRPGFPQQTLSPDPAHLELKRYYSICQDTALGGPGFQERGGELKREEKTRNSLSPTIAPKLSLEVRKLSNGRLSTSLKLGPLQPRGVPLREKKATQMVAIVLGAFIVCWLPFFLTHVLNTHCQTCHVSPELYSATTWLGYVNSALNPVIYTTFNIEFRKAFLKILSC
#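 Agonist mode: compounds and dopamine controls were applied to plated cells for 90 min at 37 degrees C after an overnight attachment at 1500 cells/well. Luminescent read-out followed 30 - 60 minutes at room temperature with DiscoveRx detection reagent.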
# D3 antag: qHTS of D3 Dopamine Receptor Antagonist: qHTS. D(3) dopamine receptor (Homo sapiens), P35462. hit rate 2.5% among 360,000. AID 652054, 2013. max response, negative = inhibition, %. D3R cells, DiscoveRx beta-arrestin luminescence, antagonist mode; hits give low values; in the data active = max response below about -50%; inconclusive = no clear call, values can overlap the other calls; also: % is scaled to controls: 0 for no effect and ±100 for the full control effect
#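 Cells plated overnight at 1500 cells/well, then exposed to library compounds with dopamine controls for 90 minutes at 37 degrees C. DiscoveRx reagent added for 30–60 minutes at room temperature; luminescence read, quantitative HTS format.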
# DT40 TDP1 CPT: qHTS for Inhibitors of human tyrosyl-DNA phosphodiesterase 1 (TDP1): qHTS in cells in presence of CPT | chicken DT40 Tdp1-/-;hTDP1 cells + 20 nM CPT, ATP luminescence, 48 h | hit rate 12% among 420,000 | Potency, µM (titrated, usually from 46.2 µM), for the others: at the highest dose activity change, negative = growth inhibition, hits mostly inhibitors | AID 686979, 2013; also: potency is read from the fitted curve at half-maximal effect; % is scaled to controls: 0 for no effect and ±100 for the full control effect; nearly all actives have a fitted effect of over 55% in size
#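 Cell growth measured by CellTiter-Glo luminescence after a minimum 48 h, 37 C compound exposure with 20 nM CPT in Tdp1-knockout DT40 cells stably expressing hTDP1, seeded 400/well; qHTS titration format.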
# TDP1 cell noCPT: qHTS for Inhibitors of human tyrosyl-DNA phosphodiesterase 1 (TDP1): qHTS in cells in absence of CPT; DT40 Tdp1-/- hTDP1 cells, no CPT, ATP luminescence, 48 h; Potency, µM (series often up to 46.2 µM), without a hit: at the top dose activity change, negative = growth inhibition, actives largely listed as inhibitors; hit rate 15% among 420,000; AID 686978, 2013; also: potency is read from the fitted curve at half-maximal effect; % is scaled to controls: 0 for no effect and ±100 for the full control effect; nearly all actives have a fitted effect of over 55% in size
#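 Growth kinetics read by CellTiter-Glo luminescence after ≥48 hr at 37 °C. Cells: DT40 Tdp1-/- stably carrying human TDP1, 400 per well, compound exposure in the absence of CPT (DMSO vehicle).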
# ClpP mod: qHTS Assay for Activators of ClpP; hit rate 1.9% among 340,000; Potency, µM (titrated, usually from 57.5 µM), inactives show at the top dose activity change, negative = active; purified B. subtilis ClpP, FRET peptide cleavage, 20 min; AID 651965, 2013; active = well fitted falling curve with a large enough effect; inconclusive = small, poorly fitted or top-dose-only effect; inactive = no such curve, though single readings can be large or run the other way; also: potency is read from the fitted curve at half-maximal effect; the source files actives as falling curves though it sought activators and does not explain the sign; nearly all actives have a fitted effect of over 65% in size
#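 Purified B. subtilis ClpP, 10 microg/mL final in Tris/HCl pH8 with KCl, BSA, glycerol and Tween-20, cleaved an Abz/nitrotyrosine-quenched decapeptide. Fluorescence (ex 320, em 430) was read at 0 and 20 min at room temperature. Delta was normalized to 5.8 microM ADEP and DMSO/no-enzyme controls.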
# Active calls of the source: *; ? = inconclusive; · = not tested or not shown. Unless noted, calls follow the shape of the dose curve; as a rule, active = well fitted inhibition curve with a large enough effect; inconclusive = small, poorly fitted or top-dose-only effect; inactive = flat fitted curve, though single readings scatter.
SMILES,IL-1B inflam inh,DRD3 agonist,D3 antag,DT40 TDP1 CPT,TDP1 cell noCPT,ClpP mod
COc1ccc(-c2nc(CCNC(=O)c3cc(OC)c(OC)c(OC)c3)cs2)cc1,·,-8,·,13µM*,13µM*,?
Cn1cc(S(=O)(=O)NC[C@H]2O[C@@H](n3ccc(=O)[nH]c3=O)[C@H](O)[C@@H]2O)cn1,12,15,23,14%,-1%,2%
N#Cc1c(Cl)nc(-c2ccncc2)nc1-c1ccccc1,-6,1,17,13%,2%,-5%
CC(C)(C)OC(=O)N1CCC(c2c(C(=O)NCc3ccccc3)cnn2-c2ccccc2)CC1,·,-4,·,?,?,2%
Cc1ccc2ccccc2[n+]1CCCCI,·,·,·,-19%,-9%,?
COc1ccccc1-c1cc(C(=O)N2CCCC2)no1,-6,6,8,4%,-12%,·
Cc1ccc(OC(=O)c2cc(C)nn2C(C)(C)C)cc1,0,-8,5,?,?,1%
Cc1noc(NS(=O)(=O)c2ccc(NC(=O)C(F)(F)C(F)(F)C(F)(F)F)cc2)c1C,31,-6,5,-11%,-12%,·
O=C(NCC(F)(F)F)c1cc2c(c(-c3cccc(-c4ccccc4F)c3)n1)[C@H](CCO)N(C(=O)CC1CC1)C2,-23,-11,6,16µM*,21µM*,0%
CC(=O)NCCNC(=O)C1(C)Cc2c(-c3ccc(C(N)=O)cc3)ccnc2O1 (stereo not given),15,4,22,0%,0%,?
COc1ccc(OC)c(C(c2nnnn2Cc2ccccc2)N2CCN(C)CC2)c1 (stereo not given),-10,3,-12,-2%,-5%,-1%
COc1cccc(/C=N/NC(=O)CNC(=O)c2cccnc2)c1O,128,-17,5,-103%,7.3µM*,·
COc1cc(/C=C2\CCc3ccccc3C2=O)cc(OC)c1OC,-101*,0,22,18µM*,16µM*,267%
CCOC(=O)/C=C1/N(C)c2ccccc2C1(C)C,-10,-5,-3,6%,3%,·
Cc1cccc(C(C)C)c1NC(=O)C1CN(S(=O)(=O)c2ccccc2)CCN1S(=O)(=O)c1ccccc1 (stereo not given),-14,-5,-5,26µM*,18µM*,1%
Cc1ccc(NC(=O)C(C)OC(=O)CCC2CCCCC2)cc1 (stereo not given),-16,-10,4,?,?,·
COC(=O)c1ccc(-n2nnc(-c3nc(-c4ccccc4Cl)no3)c2C)cc1,·,8,·,7%,-8%,0%
CC(=O)Nc1ccc(/C=N/NC(=O)CCN2CCN(c3ccccc3)CC2)cc1,-21,-4,-84*,-14%,-17%,·
CCCCCCCNC(=O)COc1ccc2c(c1)C(=O)CC(C)(C)O2,19,-5,16,-18%,?,28µM*
CCOc1ccccc1NC(=O)C(OC(=O)c1ccc(N(C)C)cc1)c1ccccc1 (stereo not given),17,-2,44,0.58µM*,?,?
Cc1cccc(S(=O)(=O)Nc2ccc(-c3nc4ccc(C)cc4s3)cc2)c1,-12,2,10,?,29µM*,-3%
C/C(=N\NC(=O)c1nnn(-c2nonc2N)c1CN(C)c1ccccc1)c1cccs1,4,1,9,-20%,2%,1%
CCOc1ccccc1NC(=O)C(C)N(c1ccccc1)S(C)(=O)=O (stereo not given),·,37*,·,?,?,2%
O=C(Nc1ccc(N2CCN(c3ccc(F)cc3)CC2)c(C(=O)O)c1)c1cccs1,·,9,·,-4%,-11%,1%
CC(=O)c1cccc(NC(=O)Cn2c(=O)oc3cc(S(=O)(=O)NC4CCCC4)ccc32)c1,·,6,·,?,?,1%
